Screening results as filed in PubChem BioAssay.
Vaccinia Venus = inhibitors of vaccinia virus (Venus reporter); actives 0.46% (n = 330,000); Vaccinia virus Venus reporter expression, fluorescence; Potency, µM (titrated, usually from 36.5 µM), hits mostly inhibitors; calls by dose curve; tested in A549 cells; note: nearly all actives have a fitted effect of over 30% in size
HCV inhibitor = HCV inhibition. Potency, µM (top dose mostly 41.8 µM), usual class: inhibitors. AID 651820. actives 3.4% (n = 340,000). Huh7.5.1 HCVcc-Cre infection, luciferase reporter, 44 h; active = well fitted inhibition curve with a large enough effect; inconclusive = small, poorly fitted or top-dose-only effect, or another doubt; inactive = no such curve, though single readings can be large or run the other way
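Infectious HCVcc-Cre (~0.5 moi) was added to cells just after compound, with cells seeded 4 h earlier at 1,000 per well. Luciferase activity after 44 h culture reported infection; substrate was incubated 15 min at room temperature before reading.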
VACV mCherry inh = vaccinia inhibition (mCherry reporter) | Vaccinia virus mCherry reporter infection, fluorescence | Potency, µM (doses to about 36.5 µM), usual class: inhibitors | actives 0.63% (n = 310,000); calls by dose curve; tested in A549 cells; note: nearly all actives have a fitted effect of over 35% in size
HCMV inh = blocks human cytomegalovirus replication; HFF cells, HCMV-luciferase reporter, 72 h; active compounds read low; activity change, negative = inhibition, % at 57.5 µM; actives 4.5% (n = 410,000); in the data active = activity change below about -60%; inconclusive = no clear call, values can overlap the other calls; inactive = above about -39%
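Steps: HFFs plated, 16 h 37C; compounds added; HCMV-luciferase added to MOI 1 PFU/cell; 72 h 37C; OneGlo reagent, 5 min room temperature; luminescence read, normalized to controls.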
FMDV inh = foot and mouth disease virus antiviral activity | actives 1.2% (n = 410,000) | Potency, µM (titrated, usually from 57.9 µM), most hits filed as inhibitors | FMDV antiviral cell-based qHTS; calls by dose curve; tested in HEK293T cells; note: read-out not given here; nearly all actives have a fitted effect of over 45% in size
A number is an active result; [ ] = remark or other dose. This is a sample that favours compounds with a hit; in the whole collection about 7.3% have one here.

What do the screens show for `O=C(c1cccc(Cl)c1)N1c2nc(-c3ccco3)nn2C2(CCCCC2)[C@@H]2CCCC[C@@H]21`?
Vaccinia Venus: inactive; VACV mCherry inh: inactive; HCMV inh: inactive; FMDV inh: inactive

How did COc1cc(=O)n2c(c1C(=O)NC(C)c1ccco1)CCN(C(=O)c1ccc3c(c1)OCCO3)CC2 (configuration not stated) do in these assays?
Vaccinia Venus: inactive; VACV mCherry inh: inactive; FMDV inh: inactive

What do the screens show for `CC(=O)ON=C1C=CC(=C(C#N)c2ccccc2)C=C1`?
Vaccinia Venus: inactive; VACV mCherry inh: inactive; HCMV inh: -101.2; FMDV inh: inconclusive

How did CCCCN1C(=O)c2ccc(C(=O)Nc3ccc(C)c(S(=O)(=O)N(C)C)c3)cc2C1=O do in these assays?
Vaccinia Venus: inactive; HCV inhibitor: inconclusive; VACV mCherry inh: inactive; HCMV inh: inactive; FMDV inh: 18µM

How did CCCCc1cc(=O)oc2cc(OCC(=O)N3CCOCC3)ccc12 do in these assays?
Vaccinia Venus: inactive; HCV inhibitor: inactive; VACV mCherry inh: inactive; HCMV inh: -81; FMDV inh: inactive

What do the screens show for `COc1ccc(OC)c([C@@H](O)[C@H](C)N)c1`?
Vaccinia Venus: inactive; VACV mCherry inh: inactive; FMDV inh: inactive

What do the screens show for `O=S(=O)(c1c(Cl)cc(Br)cc1Cl)N1CCN(C(=S)NC2CC2)CC1`?
Vaccinia Venus: inactive; HCV inhibitor: 25.1µM; VACV mCherry inh: inactive; HCMV inh: inconclusive; FMDV inh: inactive

How did Nc1nonc1C(=O)N/N=C/c1ccc(-c2ccc(Cl)c(C(=O)O)c2)o1 do in these assays?
Vaccinia Venus: inactive; HCV inhibitor: inactive; VACV mCherry inh: inactive; HCMV inh: -72.7; FMDV inh: inactive

How did COc1ccc2[nH]cc(CCNc3ncncc3-c3ccc(C(=O)N(C)C)cc3)c2c1 do in these assays?
FMDV inh: inactive

Results for CC(C)c1cc(C(=O)Nc2cc(Cl)ccc2O)no1 ?
Vaccinia Venus: inactive; HCV inhibitor: 10µM; VACV mCherry inh: inactive; HCMV inh: inactive; FMDV inh: inactive

How did CN1CCN(c2ccc(NC(=O)COc3ccccc3Cl)cc2)CC1 do in these assays?
Vaccinia Venus: inactive; HCV inhibitor: inconclusive; HCMV inh: inactive; FMDV inh: inactive

How did O=C1CCC/C1=c1\s/c(=C\c2cccnc2)c(=O)n1-c1ccccc1 do in these assays?
Vaccinia Venus: inactive; HCV inhibitor: inactive; VACV mCherry inh: inactive; HCMV inh: -79; FMDV inh: inconclusive

Results for COc1ccc([C@H]2CC(=O)C=C(c3cccc(Br)c3)C2)cc1OC ?
Vaccinia Venus: inconclusive; HCV inhibitor: inconclusive; VACV mCherry inh: inactive; HCMV inh: inactive; FMDV inh: inconclusive

Results for CN(C(=O)Cc1ccc(Cl)c(Cl)c1)C(CN1CCCC1)c1cccc(N=C=S)c1 (configuration not stated) ?
Vaccinia Venus: inconclusive; VACV mCherry inh: inconclusive; FMDV inh: inactive

Results for COc1ccc(/C=C/C(=O)Nc2ccc3nc4c(c(Nc5ccccc5OC)c3c2)CCCC4)cc1 ?
Vaccinia Venus: inactive[7.34 µM]; VACV mCherry inh: inactive[7.34 µM]; HCMV inh: -102; FMDV inh: inactive

What do the screens show for `COc1ccc([C@H]2CC(=O)C=C(c3cccc(C(C)C)c3)C2)cc1OC`?
Vaccinia Venus: inconclusive; HCV inhibitor: inconclusive; VACV mCherry inh: inconclusive; HCMV inh: inactive; FMDV inh: 25.1µM

Results for CCOc1nc(Nc2ccc(OC)c(Cl)c2)nc(N2CCN(c3ccc(OC)cc3)CC2)n1 ?
Vaccinia Venus: inactive; HCV inhibitor: 10µM; HCMV inh: inconclusive; FMDV inh: inactive

Results for COc1ccccc1CNS(=O)(=O)c1ccc(F)c(C(=O)Nc2cc(Cl)ccc2OC)c1 ?
Vaccinia Venus: inactive; VACV mCherry inh: inactive; HCMV inh: inactive; FMDV inh: inactive

How did c1ccc(-c2ccccc2OCCCCN2CCCCCC2)cc1 do in these assays?
Vaccinia Venus: inactive; HCV inhibitor: inconclusive; VACV mCherry inh: inactive; HCMV inh: -76.9; FMDV inh: inactive

Results for Cc1cc(SCC(=O)c2ccc(O)c(O)c2)n2nc(C)c(-c3ccccc3)c2n1 ?
Vaccinia Venus: inactive; HCV inhibitor: 11.2µM; VACV mCherry inh: 11.2µM; HCMV inh: inactive; FMDV inh: inactive

What do the screens show for `CCOC(=O)c1c(NC(=O)C(C)Sc2cn(CCNC(=O)c3ccccc3OC)c3ccccc23)sc2c1CCC2` (configuration not stated)?
Vaccinia Venus: inactive; VACV mCherry inh: inactive; HCMV inh: inactive; FMDV inh: inactive
